Sfp PPTase inh = Sfp phosphopantetheinyl transferase inhibition; 310,000 tested, 3.5% active; Q9F4F7; Biochemical Sfp PPTase activity, qHTS; Potency, µM, for inactives: largest response in the series, negative = inhibition, actives largely listed as inhibitors;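 note: the enzyme is Sfp with the accession as filed and its product quenches rhodamine fluorescence; 0% = enzyme reaction without inhibitor and -100% = no enzyme wells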
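Step 1, compound plus 15 nM Sfp-PPTase, 15 min, room temperature. Step 2, add rhodamine-CoA (5 uM) and BHQ-2-YbbR (12.5 uM). Step 3, read 525/598 nm fluorescence at 0 and 30 min.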
JMJD2A Tudor = JMJD2A Tudor domain (human) inhibition; Potency, µM (doses to about 114 µM), for inactives: at the highest dose activity change, negative = inhibition, most hits filed as inhibitors; O75164; AID 504339; AlphaScreen JMJD2A-Tudor / H3K4me3 peptide binding; 390,000 tested, 4.4% active; note: % is set by controls: 0 for no effect and ±100 for the full control effect; nearly all actives have a fitted effect of over 50% in size
HP1b binding inh = inhibitors of HP1-beta chromodomain binding to methylated histone tails. P83916. AlphaScreen HP1-beta / biotin-H3K9me3 peptide binding. Potency, µM (top dose mostly 114 µM), without a hit: at the top dose activity change, negative = inhibition, actives largely listed as inhibitors. 390,000 tested, 0.56% active; note: nearly all actives have a fitted effect of over 70% in size
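Compound inhibition of the preformed complex between 50 nM HP1-beta and 50 nM biotinylated H3K9me3 peptide was read by AlphaScreen. Buffer was PBS pH 7.4 with 0.01% Tween-20. Incubations ran 30 min at room temperature, with 10 ug/mL donor/acceptor beads.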
L3MBTL1 inh = inhibitors of human L3MBTL1; Q9Y468; AlphaScreen L3MBTL1–H3K9me1 peptide binding; Potency, µM (doses to about 57.1 µM), for inactives: at the top dose activity, negative = inhibition, actives largely listed as inhibitors; 230,000 tested, 0.66% active; note: % is set by controls: 0 for no effect and ±100 for the full control effect; nearly all actives have a fitted effect of over 60% in size
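AlphaScreen assay: L3MBTL1 (50 nM final) was preincubated 30 min at room temperature with biotinylated H3(1-15)K9me1 peptide (75 nM final), then 30 min with library compounds; streptavidin donor and nickel chelate acceptor beads (10 ug/mL final) added, 30 min dark.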
G9a inh = G9a (human) methyltransferase inhibition | 350,000 tested, 8.8% active | G9a H3K9 monomethylation, AlphaScreen, 2 h | AID 504332 | Q96KQ7 | Potency, µM (highest dose often 102 µM), for the others: at the top dose activity, negative = inhibition, hits mostly inhibitors; note: % is set by controls: 0 for no effect and ±100 for the full control effect; nearly all actives have a fitted effect of over 75% in size
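Readings reflect AlphaScreen signal from monomethyl-H3K9 antibody detection. HMT at 20 nM; substrate b-H3K9 500 nM; cofactor SAM 20 uM; 2 h RT reaction; compounds tested as titrations in qHTS with 15 min preincubation.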
BAZ2B inh = BAZ2B (human) inhibition; Q9UIF8; AlphaScreen BAZ2B-H3K14Ac peptide displacement; Potency, µM (highest dose often 114 µM), for the others: at the highest dose activity change, negative = inhibition, hits mostly inhibitors; 360,000 tested, 4.4% active; note: % is set by controls: 0 for no effect and ±100 for the full control effect; nearly all actives have a fitted effect of over 60% in size
Target sequence (Q9UIF8 whole entry, looked up): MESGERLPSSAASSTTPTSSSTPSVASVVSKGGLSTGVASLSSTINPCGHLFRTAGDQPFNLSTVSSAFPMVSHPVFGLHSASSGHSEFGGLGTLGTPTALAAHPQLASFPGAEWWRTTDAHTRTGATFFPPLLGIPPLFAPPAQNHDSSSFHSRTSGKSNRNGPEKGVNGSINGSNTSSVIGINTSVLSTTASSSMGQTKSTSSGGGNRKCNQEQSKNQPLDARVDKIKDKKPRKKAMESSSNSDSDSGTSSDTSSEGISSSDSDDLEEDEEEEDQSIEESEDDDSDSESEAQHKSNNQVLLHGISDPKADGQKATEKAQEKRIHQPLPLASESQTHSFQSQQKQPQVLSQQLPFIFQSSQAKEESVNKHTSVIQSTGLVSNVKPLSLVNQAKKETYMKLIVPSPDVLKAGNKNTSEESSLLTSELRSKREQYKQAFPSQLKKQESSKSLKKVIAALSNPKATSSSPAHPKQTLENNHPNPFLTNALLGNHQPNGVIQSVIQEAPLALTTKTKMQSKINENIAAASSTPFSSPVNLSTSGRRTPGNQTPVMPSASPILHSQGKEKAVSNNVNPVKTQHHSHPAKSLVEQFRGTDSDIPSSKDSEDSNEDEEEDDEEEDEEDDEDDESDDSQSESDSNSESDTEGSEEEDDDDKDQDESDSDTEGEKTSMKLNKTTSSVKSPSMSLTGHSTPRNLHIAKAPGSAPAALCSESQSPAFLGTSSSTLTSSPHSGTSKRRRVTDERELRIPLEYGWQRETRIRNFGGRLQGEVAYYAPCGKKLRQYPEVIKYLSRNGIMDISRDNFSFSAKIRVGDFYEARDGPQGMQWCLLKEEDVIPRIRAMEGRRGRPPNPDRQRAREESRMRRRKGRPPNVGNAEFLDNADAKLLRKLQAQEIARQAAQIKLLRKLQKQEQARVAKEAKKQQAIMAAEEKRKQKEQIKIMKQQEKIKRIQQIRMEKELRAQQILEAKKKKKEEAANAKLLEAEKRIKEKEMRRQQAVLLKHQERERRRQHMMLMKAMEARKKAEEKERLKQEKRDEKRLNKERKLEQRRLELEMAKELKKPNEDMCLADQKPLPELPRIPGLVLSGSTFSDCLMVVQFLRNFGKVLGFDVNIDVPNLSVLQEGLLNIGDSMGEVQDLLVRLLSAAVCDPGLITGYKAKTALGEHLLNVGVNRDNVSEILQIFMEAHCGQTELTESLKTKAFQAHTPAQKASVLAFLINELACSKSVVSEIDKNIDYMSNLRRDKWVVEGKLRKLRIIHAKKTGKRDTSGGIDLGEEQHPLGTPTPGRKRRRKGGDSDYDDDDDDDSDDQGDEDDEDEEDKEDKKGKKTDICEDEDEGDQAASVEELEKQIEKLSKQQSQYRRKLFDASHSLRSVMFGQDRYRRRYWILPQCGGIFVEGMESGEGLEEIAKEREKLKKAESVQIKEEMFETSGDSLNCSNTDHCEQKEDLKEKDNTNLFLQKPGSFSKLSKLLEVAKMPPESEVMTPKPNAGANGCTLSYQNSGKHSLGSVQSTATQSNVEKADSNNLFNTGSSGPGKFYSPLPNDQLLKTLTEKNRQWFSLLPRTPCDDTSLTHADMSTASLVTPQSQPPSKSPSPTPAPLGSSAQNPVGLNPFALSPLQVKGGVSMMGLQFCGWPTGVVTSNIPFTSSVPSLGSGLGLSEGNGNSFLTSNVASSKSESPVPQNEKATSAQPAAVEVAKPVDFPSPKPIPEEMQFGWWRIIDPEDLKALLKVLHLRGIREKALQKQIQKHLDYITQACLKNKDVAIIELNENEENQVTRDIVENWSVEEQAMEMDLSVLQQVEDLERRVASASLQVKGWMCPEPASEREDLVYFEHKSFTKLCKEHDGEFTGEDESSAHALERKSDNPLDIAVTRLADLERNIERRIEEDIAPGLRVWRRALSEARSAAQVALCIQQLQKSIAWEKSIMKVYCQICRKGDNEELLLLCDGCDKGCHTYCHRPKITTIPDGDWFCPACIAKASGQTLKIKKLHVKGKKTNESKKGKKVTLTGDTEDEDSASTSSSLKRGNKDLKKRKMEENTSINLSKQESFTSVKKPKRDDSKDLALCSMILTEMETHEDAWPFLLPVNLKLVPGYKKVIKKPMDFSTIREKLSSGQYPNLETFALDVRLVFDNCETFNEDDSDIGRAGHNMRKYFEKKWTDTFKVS
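AlphaScreen displacement of biotin-H3(5-23)K14Ac peptide (50 nM final) from BAZ2B (50 nM final) in PBS pH 7.4, 0.01% Tween-20; complex preformed 30 min RT, then compounds (top 110 uM) 30 min RT, beads 20 min dark.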
Numbers without * were called inactive; [ ] = dose if it differs, or a comment. Most compounds without a hit are left out; they make up all but 12% or so of the library. Calls come from the whole dose curve; as a rule, active = well fitted curve in the direction sought with a large enough effect; inconclusive = small, poorly fitted or top-dose-only effect, or another doubt; inactive = no such curve, though single readings can be large; an effect the other way counts as inactive or inconclusive. Potency is the fitted concentration of half-maximal effect.

Screening CC(Sc1nc(NC(C)(C)C)nc(N(C)C)n1)C(=O)Nc1ccccc1 (configuration not stated) returned Sfp PPTase inh 2%, JMJD2A Tudor -12%, HP1b binding inh 14%, G9a inh 11%[59 µM] and BAZ2B inh -4%.
`Cc1cc2cc(CNC(=S)NC3CCCCC3)ccc2n1C` gave Sfp PPTase inh 14%, JMJD2A Tudor -30%, HP1b binding inh 25% and G9a inh -2%.
Screening Cc1noc(NS(=O)(=O)c2cccc3c(N(C)C)cccc23)c1C returned Sfp PPTase inh 50µM*.
For C/C(CCC(=O)O)=N/Nc1ccc([N+](=O)[O-])cc1[N+](=O)[O-] the results were Sfp PPTase inh -3%, JMJD2A Tudor inconclusive, HP1b binding inh -5%, L3MBTL1 inh -6%, G9a inh inconclusive and BAZ2B inh inconclusive.
`COc1ccc(Nc2ncc(C(=O)Nc3cc(Cl)c(OC)cc3OC)c3ccccc23)cc1` gave JMJD2A Tudor -10%, HP1b binding inh 5%, G9a inh -41%[59 µM] and BAZ2B inh -4%.
Screening CC(C)CN(C(=O)CCCc1nc2ccccc2c(=O)[nH]1)c1c(N)n(Cc2ccccc2)c(=O)[nH]c1=O returned JMJD2A Tudor -10%, HP1b binding inh 17%, L3MBTL1 inh 1%, G9a inh 40µM* and BAZ2B inh 13%.
Screening COc1cccc(Cn2c(=O)c(-c3ccc(F)c(F)c3)nc3cncnc32)c1 returned Sfp PPTase inh -6% and G9a inh 4%[12.7 µM].
CC(=O)C1=C(O)C(=O)N(c2ccccn2)C1c1cccc(F)c1 (configuration not stated) was read as Sfp PPTase inh -14%, JMJD2A Tudor -11%, HP1b binding inh 29%, G9a inh 45µM* and BAZ2B inh inconclusive.
`Nc1ccc(OCCCc2c(N)nc(N)nc2N)cc1` gave Sfp PPTase inh 9%, JMJD2A Tudor 56µM*, HP1b binding inh 1%, L3MBTL1 inh -23%, G9a inh inconclusive and BAZ2B inh -35%.
Screening CSc1cccc(Nc2nc3c(S(=O)(=O)c4ccccc4)nnn3c3ccc(Cl)cc23)c1 returned JMJD2A Tudor -22%, HP1b binding inh 22%, G9a inh 13%[59 µM] and BAZ2B inh 2%.
`CCOc1cc(/C=N/N=C2/NC(=O)C(CC(=O)O)S2)ccc1OCc1ccccc1Cl` (configuration not stated) gave Sfp PPTase inh -3%, JMJD2A Tudor inconclusive, HP1b binding inh 14%, G9a inh inconclusive and BAZ2B inh 50µM*.
For O=C(NCc1ccco1)c1ccccc1Br the results were Sfp PPTase inh 17%, JMJD2A Tudor 50µM*, HP1b binding inh -23%, G9a inh 9%[12.7 µM] and BAZ2B inh 12%.
Cc1ccc2nc(SC(C)C(=O)N3CCCC3)[nH]c2c1 (configuration not stated) was read as Sfp PPTase inh 9%, JMJD2A Tudor 0%, HP1b binding inh 14%, L3MBTL1 inh 6%, G9a inh 28µM* and BAZ2B inh -7%.
Cc1ccc(/C=C/C(=O)Nc2ccc([N+](=O)[O-])cc2)o1 was read as Sfp PPTase inh 14µM*, JMJD2A Tudor -8%, HP1b binding inh 14%, L3MBTL1 inh 3%, G9a inh 28µM* and BAZ2B inh 50µM*.
Cc1cccc(C(=O)NCC(=O)OCCOc2ccccc2Cl)c1 was read as JMJD2A Tudor 3%, HP1b binding inh 45%, L3MBTL1 inh 25%, G9a inh 14%[2.33 µM] and BAZ2B inh 4%.
`COc1ccc(CCN(C)C(=O)c2cc(-c3ccccc3)nc3ccccc23)cc1OC` gave Sfp PPTase inh -15%, JMJD2A Tudor -9%, HP1b binding inh 25%, G9a inh 40µM* and BAZ2B inh inconclusive.
CCOC(=O)c1ccc(NC(=O)CSc2cn(CC(=O)N3CCCC3)c3ccccc23)cc1 was read as JMJD2A Tudor -26%, HP1b binding inh 27%, G9a inh -12%[59 µM] and BAZ2B inh -27%.
`COc1ccc(Cl)cc1C(=O)Nc1ccncc1` gave Sfp PPTase inh 5%, JMJD2A Tudor 3%, HP1b binding inh 72%, L3MBTL1 inh -3%, G9a inh inconclusive and BAZ2B inh -12%.
`CC(C)(C)c1ccc(OCC(=O)NNC(=S)NC(=O)c2ccccc2[N+](=O)[O-])c(Br)c1` gave Sfp PPTase inh 40µM*, JMJD2A Tudor inconclusive, HP1b binding inh inconclusive, L3MBTL1 inh 12%, G9a inh 45µM* and BAZ2B inh -26%.
For C(=N\Nc1nc2ccccc2[nH]1)/c1cccc2nccnc12 the results were Sfp PPTase inh 10%, JMJD2A Tudor inconclusive, HP1b binding inh 21%, G9a inh -5% and BAZ2B inh -35%.
N=C1c2ccccc2CN1NC(=O)COc1ccc(Cl)cc1 was read as Sfp PPTase inh 0%, JMJD2A Tudor -3%, HP1b binding inh 24%, L3MBTL1 inh -13%, G9a inh 35µM* and BAZ2B inh -12%.
Screening N#Cc1nc(Cc2cccc3ccccc23)oc1NCCCN1CCOCC1 returned Sfp PPTase inh 0%, JMJD2A Tudor -33%, HP1b binding inh -10%, L3MBTL1 inh -5%, G9a inh 50µM* and BAZ2B inh inconclusive.
For CC(/C=N/Nc1nncc(=O)[nH]1)=C\c1ccccc1 the results were Sfp PPTase inh 5%, JMJD2A Tudor -5%, HP1b binding inh 18%, L3MBTL1 inh 5%, G9a inh -6% and BAZ2B inh -1%.
Screening Cc1ccc(C(=O)CCC(=O)Nc2ncccc2O)cc1 returned JMJD2A Tudor inconclusive, HP1b binding inh 6%, L3MBTL1 inh -13%, G9a inh -47% and BAZ2B inh 79µM*.
For O=[S+]([O-])(c1ccc2c(c1)OCCO2)N1CCN([S+](=O)([O-])c2ccccc2Br)CC1 the results were JMJD2A Tudor -10%.
For COc1ccc(NC(=O)Cc2c(C(=O)O)[nH]c3ccccc23)cc1OC the results were JMJD2A Tudor 3%, HP1b binding inh 27%, G9a inh 12%[59 µM] and BAZ2B inh -2%.
Screening COCC(=O)/C=C1\Sc2ccccc2N1C returned Sfp PPTase inh -20%, JMJD2A Tudor -16%, HP1b binding inh 31%, G9a inh -21%[59 µM] and BAZ2B inh 9%.

High-throughput results: PubChem, National Center for Advancing Translational Sciences (NCATS)
